Nrf2 ARE act – activators of Nrf2 (ARE) signaling | Potency, µM (series often up to 46.1 µM), for the others: top-dose activation, most hits filed as activators | 410,000 tested, 0.31% active | AREc32 ARE-luciferase reporter (MCF7-derived line), luminescence, 24 h | AID 624171; also: potency is read from the fitted curve at half-maximal effect; % of control where 0% means no effect; nearly all actives have a fitted effect of over 65% in size
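Luciferase luminescence (Steady-Glo, 30 min at room temperature) served as the read-out of ARE activation in AREc32 cells treated with compounds for 24 hr at 37 deg C.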
Nrf2 block – inhibitors of Nrf2 signaling; 360,000 tested, 2.1% active; A549 ARE-Fluc reporter, luciferase luminescence, 18-24 h; AID 504444; Potency, µM (series often up to 46 µM), for the others: top-dose activity change, negative = inhibition, actives largely listed as inhibitors; also: potency is read from the fitted curve at half-maximal effect; % is scaled to controls: 0 for no effect and ±100 for the full control effect; nearly all actives have a fitted effect of over 60% in size
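A549 ARE_Fluc cells, 5000/well, 5% FBS OPTI-MEM; compounds in dose-response, 18-24 h at 37 °C/5% CO2; CellTiter-Fluor viability read (Ex 405/Em 525), then BugLite luciferase luminescence = Nrf2 activity.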
LDHA inh – blocks human lactate dehydrogenase A; AID 1347041; 480,000 tested, 0.15% active; activity change, % (values are at about 110 or 230 µM); purified LDHA, NADH/diaphorase-resazurin fluorescence; stronger effect = lower value; in the data active = activity change below about -30%; inconclusive = mostly about -25% to -30%;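 also: plate controls were DMSO wells for no effect and wells without enzyme for full effect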
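Enzyme activity of human lactate dehydrogenase 5 (2 nM; 0.06 mM NADH, 0.2 mM pyruvate, 5 min, RT) is measured via a resazurin/diaphorase fluorescence readout of residual NADH.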
IDH1 R132H inh – inhibitors of human mutant IDH1 R132H; O75874; IDH1-R132H enzyme, NADPH consumption, diaphorase/resazurin fluorescence; Potency, µM (doses to about 76.6 µM), for inactives: at the top dose activity change, negative = inhibition, usual class: inhibitors; 390,000 tested, 0.093% active; also: potency is read from the fitted curve at half-maximal effect; % is scaled to controls: 0 for no effect and ±100 for the full control effect; nearly all actives have a fitted effect of over 65% in size
Target sequence (O75874 whole entry R132H, stated change not applied): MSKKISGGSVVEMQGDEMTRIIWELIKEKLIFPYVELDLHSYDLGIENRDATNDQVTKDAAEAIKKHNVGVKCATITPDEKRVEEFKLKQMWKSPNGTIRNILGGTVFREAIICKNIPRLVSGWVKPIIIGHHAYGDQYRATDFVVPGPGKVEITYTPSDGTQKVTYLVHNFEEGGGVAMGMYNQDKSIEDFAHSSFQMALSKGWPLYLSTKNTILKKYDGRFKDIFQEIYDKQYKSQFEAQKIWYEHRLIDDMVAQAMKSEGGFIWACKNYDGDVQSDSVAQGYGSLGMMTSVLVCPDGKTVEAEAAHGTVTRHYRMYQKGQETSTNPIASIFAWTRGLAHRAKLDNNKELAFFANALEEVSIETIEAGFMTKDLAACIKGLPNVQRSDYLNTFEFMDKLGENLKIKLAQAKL
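IDH1-R132H (0.5 ug/mL) preincubated 30 min with compound, then NADPH (0.016 mM) and alpha-KG (2 mM) added; 80 min at RT, pH 7.5. Remaining NADPH coupled via diaphorase/resazurin to fluorescence (540/590 nm); concentration-response curves normalized to no-enzyme control.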
A549 tox – A549 cytotoxicity, counter-screen for Nrf2 inhibitors; A549 ARE-Fluc cells, CellTiter-Fluor viability, 18-24 h; Potency, µM (highest dose often 46 µM), without a hit: at the highest dose activity change, negative = cytotoxicity, usual class: inhibitors; 390,000 tested, 0.16% active; AID 504648; also: potency is read from the fitted curve at half-maximal effect; % is scaled to controls: 0 for no effect and ±100 for the full control effect
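A549 ARE_Fluc cells in 5% FBS OPTI-MEM were exposed to compounds in concentration-response for 18-24 h at 37 deg C. Viability was read by CellTiter-Fluor fluorescence (Ex 405/Em 525) after 30 min, before the luciferase read.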
12-LOX inh – ALOX12 (human) lipoxygenase inhibition. purified 12hLO, xylenol orange hydroperoxide absorbance. Potency, µM (highest dose often 108 µM), inactives show top-dose activity change, negative = inhibition, hits mostly inhibitors. P18054. 580,000 tested, 1.1% active; also: potency is read from the fitted curve at half-maximal effect; % is scaled to controls: 0 for no effect and ±100 for the full control effect
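Purified human 12hLO (150 nM final) in 25 mM Hepes, 0.01% Triton X-100, pH 7.0 was preincubated 15 min at room temperature with compound. Then 40 uM arachidonic acid was added, 30 min. Hydroperoxide was read by Fe-XO absorbance ratio 573/405 nm.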
* marks the source's active call; other numbers are inactive results; ? = inconclusive; . = no result given; [ ] = remark or other dose. Hits are enriched below; roughly 2.7% of the tested compounds scored in any of these assays. Unless noted, calls follow the shape of the dose curve; as a rule, active = well fitted curve in the direction sought with a large enough effect; inconclusive = small, poorly fitted or top-dose-only effect, or another doubt; inactive = no such curve, though single readings can be large; an effect the other way counts as inactive or inconclusive.

SMILES | Nrf2 ARE act | Nrf2 block | LDHA inh | IDH1 R132H inh | A549 tox | 12-LOX inh
CCOc1cc(C(=S)N2CCOCC2)ccc1OS(=O)(=O)c1ccc(NC(C)=O)cc1 | 1% | 9.2µM* | -11 | -4% | -15% | 2%
CC(=O)c1ccc(NC(=O)CN2CCN(c3ccccc3)CC2)cc1 | 0% | -18% | 0 | -2% | -3% | 11µM*
O=C(O)c1cccc(NC(=S)NC(=O)c2ccc(-c3ccc(Cl)cc3)o2)c1 | 3% | ? | 2 | 11% | -17% | 13µM*
Cc1ccc(-c2ccc(OC(=O)c3ccccc3I)c(C)c2)cc1 | . | . | -6 | . | . | 36%
CC/C=C(/C)C(=O)NC(C)c1ccncc1 (stereo not drawn) | . | . | 9 | . | . | 1%
O=C(OCc1ccc(Cl)cc1Cl)c1ccc(O)cc1 | . | . | 4 | . | . | ?
COc1ccc(CNC(=O)c2c(O)nc3c(C)cccn3c2=O)cc1 | 0% | 15% | 1 | 7% | 5% | -33%
COc1cccc(-c2csc(N3CCN(C(=S)Nc4cccc(Cl)c4)CC3)n2)c1 | 5% | 18µM* | -7 | 4% | -8% | -13%
CCCc1ccc(S(=O)(=O)N2CCN(C(C)C(=O)NCc3ccc(OC)cc3)CC2)cc1 (stereo not drawn) | 3% | 16µM* | -8 | -3% | ? | -1%
C=CCNC(=O)c1cc(-c2ccccn2)nc2ccccc12 | . | . | 4 | . | . | -15%
CC(C)NC(=S)NC(=O)c1ccc(-c2ccccc2)cc1 | 3% | ? | -6 | 1% | 0% | 16µM*
COc1ccc(-c2ccc3ncc(Nc4cccc(O)c4)n3n2)cc1OC | . | . | . | . | . | 21%[176 µM]
CCOC(=O)C(=NC1CCCCC1)NNc1cccc(C(F)(F)F)c1 | 0% | -10% | -1 | 4% | 18% | 50µM*
CC(=O)c1ccc(CC(=O)O)s1 | . | . | 9 | . | . | -70%
O=C(OCc1cc(=O)oc2cc(O)ccc12)c1ccc(F)cc1F | . | . | 3 | . | . | ?
Cc1ccc(-c2nc(NC(=O)c3nn(C)cc3[N+](=O)[O-])sc2C)cc1 | -5% | 18µM* | -9 | -1% | ? | 1%
O=C1NCc2ccccc2CC12CCN(Cc1ccc(O)cc1)C2 (stereo not drawn) | . | . | . | . | . | 2%
Cc1c(CC(=O)O)c(=O)oc2cc(OCc3ccc(C(C)(C)C)cc3)ccc12 | . | . | 0 | . | . | -28%
CCOC(=O)N1CCN(CC(=O)Nc2nc3ccc(OC)cc3s2)CC1 | 2% | 1% | 1 | 10% | 1% | 45µM*
COc1ccccc1S(=O)(=O)N(C)C[C@H]1Oc2cc(C#CCC3CCCC3)ccc2S(=O)(=O)N([C@H](C)CO)C[C@H]1C | 0% | . | 6 | -2% | . | 20µM*
CC(=O)c1ccc2c(c1)Cc1ccccc1-2 | . | . | 5 | . | . | 15%
COc1cccc(CN(C)C(=O)c2cc(S(=O)(=O)N3CCN(c4ccccc4)CC3)ccc2Cl)c1 | -1% | 21µM* | 2 | 1% | -14% | -6%
COc1ccc(S(=O)(=O)Nc2cc3c(cc2NCc2ccccc2)n(C)c(=O)n3C)cc1 | 11µM* | -9% | 24 | 34% | -4% | -48%
O=C(O)c1ccc(Cl)c(S(=O)(=O)Nc2ccccc2C(=O)Nc2ccc(Cl)cc2)c1 | 5% | ? | -38* | -7% | -6% | ?
Cc1ccc(C(C#N)c2ccc(C(=O)c3ccc(F)cc3)cc2)cc1 (stereo not drawn) | 4% | 26µM* | 0 | 0% | -1% | -1%
COc1ccc(C(=O)O)cc1NC(=S)NC(=O)c1ccc(-c2ccc(Cl)cc2)o1 | 0% | ? | -10 | -5% | -13% | ?
Cc1nc(SCCc2nc3ccccc3[nH]2)c2oc3ccccc3c2n1 | 1% | -26% | -1 | . | 0% | 14µM*
COCCCn1c2nc3ccccc3nc2c2c(=O)n(-c3ccccc3OC)cnc21 | 0% | . | -3 | 5% | 15% | 128%
CSc1nc2sc3c(c2c(=O)n1-c1ccccc1C)CCCC3 | 2% | . | 2 | 6% | 0% | -15%

Compound activity as filed in PubChem.
